# Sampled rows, rich in hits. Any-hit rate of the full collection: about 5.7%.
# hcDAF-12 act: H. contortus DAF-12 activation, primary screen | actives 1.4% (n = 370,000) | HEK293 hcDAF-12 lit1-tk-luc reporter, luminescence; 0% DMSO, 100% Δ7-dafachronic acid | activation, % at 6.8 µM;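 active = activation above the mean of all tested compounds plus 3 SD, cut at about 5.5% in these data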;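 note: 100% = response to 3 µM Δ7-dafachronic acid high control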
# DAX1 inh-1: DAX1 (NR0B1) inhibition, primary screen; HEK293T StAR-luciferase reporter, SF-1/DAX-1 repression relief; actives 1.1% (n = 370,000); inhibition, % at 6.8 µM;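 active = inhibition above the mean over all tested compounds plus 3 SD, cut at about 3.6% in these data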;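 note: 0% = DAX-1 cells with DMSO and 100% = cells lacking DAX-1 with DMSO; higher inhibition means more luminescence from relief of DAX-1 repression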
# ssDAF-12 act: activators of S. stercoralis DAF-12 nuclear receptor | actives 1% (n = 370,000) | activation, % at 6.8 µM | HEK293 ssDAF-12/GRIP1 lit1-tk-luc reporter, luminescence; % of 3 µM dafachronic acid response;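 active = activation above the mean over all tested compounds plus 3 SD, cut at about 0.9% in these data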;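 note: 0% = DMSO-only wells and 100% = 3 µM delta7-dafachronic acid wells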
# DAX1 inh-2: inhibits human nuclear receptor DAX1; inhibition, % at 6.75 µM; HEK293 Gal4-DAX1 luciferase reporter, luminescence; P51843; actives 0.99% (n = 340,000);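 active = inhibition above the mean over all tested compounds plus 3 SD, cut at about 4.2% in these data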;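 note: 0% = DAX1-transfected cells with DMSO and 100% = empty-vector control cells with DMSO; inhibition shows as a rise in luminescence from relieved DAX1 repression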
# hgDAF12 agonist: hgDAF-12 agonism, primary luciferase screen. actives 1.8% (n = 370,000). HEK293 GAL4-hgDAF12 UAS-luciferase reporter, agonist luminescence; normalized to butyrate control. activation, % at 6.8 µM. AID 687014;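 active = activation above a cutoff set at the mean of all screened compounds plus 3 SD, cut at about 10% in these data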;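 note: 0% = DMSO wells and 100% = sodium butyrate wells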
# AHR activator: activators of human aryl hydrocarbon receptor | P35869 | AHR-responsive luciferase reporter cells, luminescence | activation, % at 5 µM | actives 2.5% (n = 320,000) | AID 2796; in the data active = activation above about 47%;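 note: 0% = vehicle wells and 100% = reference agonist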
# Target sequence (P35869 whole entry, looked up): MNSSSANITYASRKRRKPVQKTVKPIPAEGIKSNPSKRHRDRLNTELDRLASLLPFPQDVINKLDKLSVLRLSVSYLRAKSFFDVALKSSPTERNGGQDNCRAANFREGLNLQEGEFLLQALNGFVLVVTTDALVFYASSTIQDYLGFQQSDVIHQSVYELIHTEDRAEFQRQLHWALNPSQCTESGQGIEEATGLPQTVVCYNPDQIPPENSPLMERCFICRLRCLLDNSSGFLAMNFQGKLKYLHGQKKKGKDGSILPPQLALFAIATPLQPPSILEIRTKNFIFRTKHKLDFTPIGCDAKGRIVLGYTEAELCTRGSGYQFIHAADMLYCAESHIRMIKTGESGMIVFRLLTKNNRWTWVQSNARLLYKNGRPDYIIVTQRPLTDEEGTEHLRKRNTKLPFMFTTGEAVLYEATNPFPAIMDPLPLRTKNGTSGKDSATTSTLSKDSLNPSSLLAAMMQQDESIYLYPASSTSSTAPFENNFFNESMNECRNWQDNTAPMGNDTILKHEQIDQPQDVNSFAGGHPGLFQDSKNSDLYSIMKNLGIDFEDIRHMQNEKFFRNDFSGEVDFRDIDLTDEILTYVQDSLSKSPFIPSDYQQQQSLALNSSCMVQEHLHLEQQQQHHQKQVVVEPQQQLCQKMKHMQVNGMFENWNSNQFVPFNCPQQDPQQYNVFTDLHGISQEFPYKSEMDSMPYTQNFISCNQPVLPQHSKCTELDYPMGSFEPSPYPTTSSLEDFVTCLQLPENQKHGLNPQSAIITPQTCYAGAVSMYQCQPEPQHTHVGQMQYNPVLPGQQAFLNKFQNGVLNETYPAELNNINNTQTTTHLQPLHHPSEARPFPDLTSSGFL
# Starred values were filed as active, the others as inactive; . = not tested or not shown.
SMILES,hcDAF-12 act,DAX1 inh-1,ssDAF-12 act,DAX1 inh-2,hgDAF12 agonist,AHR activator
O=C(Nc1ccc2oc(-c3ccncc3)nc2c1)c1ccc2c(c1)OCCO2,-1.9,-0.5,-2.5,5.7*,0.3,-7.4
O=c1cc(-c2ccc(F)cc2)oc2ccccc12,1.5,0.6,-0.1,1.7,8.7,70.7*
COC(=O)C1C(=O)c2c([nH]c(C(=O)OC3CCCC3)c2C)CC1C (stereo not drawn),6.0*,3.3,0.1,2.1,8.9,18.6
CC(=O)Nc1ccc2c(c1Br)Cc1ccccc1-2,0.4,0.1,-0.5,1.2,12.8*,.
Cc1ccc2c(Cl)c(C(=O)NCCc3ccccc3)sc2c1,2.9,3.5,-1.1,0.4,7.9,-4.4
CC(=O)Nc1nc(C)c(-c2csc(Nc3cccc(C(C)=O)c3)n2)s1,-3.6,-0.9,-1.8,-2.3,4.0,56.6*
Cc1noc(C)c1NC(=O)N(C)C[C@H]1OCc2cn(nn2)CCCC(=O)N([C@H](C)CO)C[C@@H]1C,-0.1,1.7,0.1,.,-0.2,.
O=c1[nH]c(/C=C/c2ccccc2[N+](=O)[O-])nc2ccccc12,3.0,0.1,-1.1,-0.1,0.6,78.7*
COc1ccc([N+](=O)[O-])cc1NC(=O)c1cncc(Br)c1,-0.9,-0.7,-1.3,0.8,-6.2,70.0*
Cc1cc(F)ccc1S(=O)(=O)N1CCCOC1CNC(=O)C(=O)NCc1ccncc1 (stereo not drawn),1.1,1.1,-1.2,1.1,0.3,6.8
CN(C)S(=O)(=O)c1ccc2nc(NC(=O)c3cccnc3)sc2c1,2.8,1.1,0.1,4.7*,10.5*,20.3
Cc1cccc(OCC(=O)NCC(=O)N/N=C/c2c(C)[nH]c3ccccc23)c1,0.1,0.0,-1.3,-1.2,-3.7,22.6
C=CCn1c(O)c(N=NC(=O)C(O)c2ccccc2)c2ccccc21 (stereo not drawn),0.0,0.1,-1.2,0.9,2.8,20.2
CCCCn1nnnc1C1(C)CCC(=O)N1CCOc1ccccc1 (stereo not drawn),-0.2,-0.4,-1.4,.,-2.7,.
Cc1sc(NC(=O)CCCC(=O)O)c(C(N)=O)c1-c1ccccc1,-5.4,-0.9,-3.1,-1.6,-14.1,-5.1
CCCCOC(=O)/C(=C/c1cn(C)c2ccccc12)NC(=O)c1ccc(OC)cc1,-0.9,-0.5,-1.2,0.8,1.9,81.0*
CC(C)(C)NC(=O)C1Cc2ccccc2CN1 (stereo not drawn),-0.3,0.7,-1.1,7.3*,0.2,-2.1
CCOc1ccc(-n2c(=O)[nH]c3sc4c(c3c2=O)CCCC4)cc1,-0.4,0.4,-0.9,7.8*,1.3,6.2
O=C1CNCc2[nH]c3ccccc3c2N1c1ccccc1,1.9,0.3,0.1,-0.7,5.7,54.2*
Cn1nccc1C(=O)N/N=C/c1cccnc1,1.7,0.4,-0.4,4.3*,1.9,6.1
Cc1ccc(NC(=O)CCCCCN2C(=O)[C@@H]3Cc4ccccc4CN3C2=O)cc1,-3.4,-0.9,-1.4,1.7,0.6,-3.0
CC(C)c1nnc(NC(=O)c2sc3ccccc3c2Cl)s1,5.9*,1.1,-0.1,2.6,9.7,70.8*
O=C(NC1=NC2CCCCC2N1)c1ccccc1 (stereo not drawn),1.6,3.8*,0.3,1.4,8.2,-2.1
c1ccc(-n2nnc(-c3nccs3)n2)cc1,3.5,2.7,0.2,1.4,9.9,53.7*
Cc1ccc(C)c(OCC(=O)Nc2nonc2NC(=O)COc2cc(C)ccc2C)c1,0.8,-0.4,-0.5,5.3*,-2.9,4.1
SMILES,hcDAF-12 act,DAX1 inh-1,ssDAF-12 act,DAX1 inh-2,hgDAF12 agonist,AHR activator
COc1cc2ccc(=O)oc2cc1O,-1.2,0.5,-1.6,5.1*,-4.2,0.2
Cc1ccc(S(=O)(=O)NCC(=O)OCC(=O)Nc2ccccc2OC(F)F)cc1,-1.1,-0.1,-1.2,5.9*,-0.8,-1.2
Cc1cc(C)n2c(SCc3cccs3)nnc2n1,-0.7,0.6,-1.3,0.1,-0.9,-1.6
CN(C)c1nc(N(C)C)n(Cc2c(Cl)cccc2Cl)n1,-1.5,-0.2,-1.0,-1.2,2.5,-2.6
COc1ccc(/C=N/NC(=O)c2ccccc2NC(=O)c2ccco2)c(OC)c1,-0.3,-0.1,-1.4,1.3,0.9,12.3
O=C(COc1ccccc1)Nc1nc2cc3c(cc2s1)OCO3,6.1*,3.2,-0.5,0.3,5.0,2.1
CC(C)(C)c1nn2cnnc2n(/N=C/c2ccc(O)cc2)c1=O,-3.1,-0.2,-0.9,1.1,-0.6,0.3
CC(C)c1ccc(O)c(N)c1,1.0,-1.2,-0.9,-1.1,-4.8,7.3
Cc1cc(N(C)C)cc(C)c1N=Nc1cc[n+]([O-])cc1,-0.8,-1.1,-0.8,1.9,1.0,.
CCOC(=O)[C@H]1[C@H]2COc3ccc(OC)cc3[C@@H]2N2C(=O)CN(C)C(=O)[C@@]12C,-0.4,-0.3,-1.3,0.6,1.0,0.7
CC1CCc2sc(-c3n[nH]c(=S)o3)cc2C1 (stereo not drawn),1.0,1.3,-0.7,2.8,4.9,4.1
Cc1c(N)ccc(-n2nc3ccccc3n2)c1C,0.1,0.5,-0.9,.,3.9,3.6
CC(=O)c1sc(NC(=O)c2ccccc2)nc1-c1ccccc1,1.8,3.3,0.8,4.8*,12.2*,2.1
CCCSc1nnc2nc(C)cc(C)n12,-3.2,0.7,-1.3,4.7*,1.2,-1.6
COc1cc(OC)c(OC)cc1/C=C1\CCC(C2CCCC2)C1=O (stereo not drawn),-2.5,-0.9,-1.7,-0.3,1.1,55.5*
Cc1ccc(Nc2nc(Cl)nc(NC(C)(C)C)n2)cc1,1.7,0.9,-1.0,1.6,6.0,10.4
CCOC(=O)c1c(C)[nH]c(C(=O)COC(=O)c2ccc(N3CCCC3=O)cc2)c1C,-1.7,-0.6,-1.7,-1.4,2.3,0.0
CC(C)C(NS(=O)(=O)c1ccccc1)C(=O)OCc1cc([N+](=O)[O-])cc2c1OCOC2 (stereo not drawn),1.3,-0.4,-1.4,0.4,-0.6,0.0
Cc1nc2ccccc2n1C(=O)c1ccc(Cl)cc1[N+](=O)[O-],5.8*,0.0,-1.2,0.1,-1.1,32.3
COc1ccccc1NC(=O)c1cc2cc(Br)ccc2cc1O,-3.0,-1.9,-2.0,-2.6,-5.3,54.8*
C=CCn1cc(/C=N/Nc2nc3ccccc3[nH]2)c2ccccc21,-0.2,-3.7,-0.9,-2.1,-9.5,145.7*
CCOC(=O)C1CCN(C(=O)c2cc3c(ccc4ccccc43)o2)CC1,2.5,4.1*,-0.5,1.0,5.4,10.6
CCOC(=O)c1ccc2c(c1)nc(COc1ccc(OC)cc1)n2CC,-3.1,-1.0,-1.7,0.2,-5.0,-1.0
Cn1ccsc1=NC(=O)c1cccc(C#N)c1,0.2,0.4,-0.8,4.5*,2.5,8.4
O=C(COc1ccccc1)NC(=S)N1CCc2ccccc21,4.1,1.1,-0.1,-0.5,8.2,5.0
Cc1ccc(C(=O)Nc2c(-c3ccc(Cl)cc3)[nH][nH]c2=O)cc1,-1.9,-0.2,-1.3,.,-5.1,.
CCc1nc2c(OCc3ccc(C(F)(F)F)cc3)cccn2c1N(C=O)Cc1ccc(OC)cc1,-2.6,-3.9,-1.9,.,-6.4,.
Cc1ccc(C(=O)NCCSC(C)(C)C)cc1,4.6,4.0*,0.4,2.2,10.8*,9.6
Nc1cc(Cl)ccc1C(=O)OCC(=O)N1CCCCCC1,-0.2,-0.1,-0.2,1.3,5.9,10.4

# From PubChem
